High-throughput results (PubChem BioAssay)
TEAD-YAP inh – TEAD-YAP interaction inhibition | HEK-TIYL cells, TEAD-Gal4/YAP UAS-luciferase luminescence | inhibition, % at 9.12 µM | 640,000 tested, 1.4% active | AID 1259422; in the data active = inhibition above about 32%
FBW7 act – activators of human E3 ligase FBW7. normalized activity (activation), % at 26.1 µM. AlphaScreen FBW7–phospho-cyclin E peptide binding, activator screen. Q969H0. 650,000 tested, 0.13% active. AID 1259310; in the data active = normalized activity above about 1.9%;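 also: purified mutant Fbw7 with reduced substrate affinity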
Target sequence (Q969H0 whole entry, looked up): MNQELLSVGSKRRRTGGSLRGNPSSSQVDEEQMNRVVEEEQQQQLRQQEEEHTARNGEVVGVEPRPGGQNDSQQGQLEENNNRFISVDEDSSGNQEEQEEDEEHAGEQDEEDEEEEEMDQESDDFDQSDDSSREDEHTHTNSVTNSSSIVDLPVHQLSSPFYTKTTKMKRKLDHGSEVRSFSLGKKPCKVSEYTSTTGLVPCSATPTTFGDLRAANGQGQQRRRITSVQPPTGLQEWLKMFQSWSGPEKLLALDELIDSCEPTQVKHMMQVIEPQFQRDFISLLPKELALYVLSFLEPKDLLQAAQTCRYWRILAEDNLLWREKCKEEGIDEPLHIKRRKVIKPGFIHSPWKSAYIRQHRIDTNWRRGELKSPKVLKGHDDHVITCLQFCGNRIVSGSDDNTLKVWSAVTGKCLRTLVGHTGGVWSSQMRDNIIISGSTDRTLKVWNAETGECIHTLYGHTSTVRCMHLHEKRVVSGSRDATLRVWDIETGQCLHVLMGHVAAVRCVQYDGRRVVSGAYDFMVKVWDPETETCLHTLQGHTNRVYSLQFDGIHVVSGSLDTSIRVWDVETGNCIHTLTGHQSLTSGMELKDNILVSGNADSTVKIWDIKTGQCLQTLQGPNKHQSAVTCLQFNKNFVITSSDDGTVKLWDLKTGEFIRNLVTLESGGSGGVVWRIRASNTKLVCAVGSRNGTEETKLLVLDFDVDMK
GPR151 ag – activates the human receptor GPR151. activation, % at 11.2 µM. 650,000 tested, 1% active. AID 1508602. Q8TDV0. PathHunter beta-arrestin GPR151 cells, luminescence; in the data active = activation above about 4.9%
MITF inh – inhibitors of human MITF. 650,000 tested, 0.91% active. inhibition, % at 2.6 µM. AlphaScreen MITF homodimerization, bead proximity signal. AID 1259374. O75030; in the data active = inhibition above about 50%
GPR151 conf act – human GPR151 activation, confirmation screen | shares compounds with GPR151 ag | GPR151 PathHunter beta-arrestin cells, luminescence, 90 min; % of EA-reagent control over plate median | activation, % at 11.2 µM | 6,700 tested, under 10 active | AID 1508609;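 active = mean percent activation across replicates above the confirmation screen cutoff of 4.91%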
GPR119 ag – GPR119 activation, counter-screen for GPR151 activators; shares compounds with GPR151 ag; GPR119 PathHunter beta-arrestin cells, luminescence, 90 min; 0 = compound-well median, 100 = enzyme-acceptor control; activation, % at 11.2 µM; 6,700 tested, 0.3% active;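 active = mean percent activation in the counterscreen above 29.09%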;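 also: counterscreen on off-target GPR119 to flag nonselective hits from the GPR151 activator screen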
Hits are given with their value; - = inactive; . = no result shown; ! = a repeat was not active. A selection: hits, their analogues and other compounds. The true share with any hit is near 3.4%.

SMILES	TEAD-YAP inh	FBW7 act	GPR151 ag	MITF inh	GPR151 conf act	GPR119 ag
Cc1nc(N2CCOCC2)nc2c1CCC2	-	-	10	-	-	-
CCOC(=O)c1ccc(NC(=O)COc2ccc(CC)cc2)cc1	-	-	4.9	-	-	-
CO[C@H]1COC(=O)C/C=C/[C@H](C)[C@@H](OC)COC(=O)[C@@H](C)COC(=O)C/C=C/[C@@H]1C	.	-	6.0	-	-	-
O=C(NCCCCc1ccccc1)c1cc([N+](=O)[O-])cc([N+](=O)[O-])c1	-	-	11.4	-	-	-
COc1ccc(NC(=O)c2cc3cccc(OC)c3oc2=Nc2ccc(C(=O)O)cc2)c(OC)c1	-	-	-	-	.	.
Cc1cn2c(=O)c(C(=O)NOCc3cccc(C(F)(F)F)c3)cnc2s1	-	-	14	-	-	-
COc1ccc([N+](=O)[O-])cc1NC(=O)/C=C/c1ccc(F)cc1	-	-	8.8	-	-	-
CCN(CCO)Cc1cc(=O)oc2c(C)cc(C)cc12	-	-	-	-	.	.
CCOc1ccc(OCC(=O)Nc2ccc(OC)cc2[N+](=O)[O-])cc1	-	-	-	-	.	.
CCOc1ccc(C2/C(=C(/O)c3ccccc3)C(=O)C(=O)N2CCC(=O)O)cc1 (stereo unspecified)	-	-	-	-	.	.
COCCNCc1nc2c(c(=O)n(C)c(=O)n2C)n1Cc1ccccc1Cl	-	-	5.1	-	-	-
CCOc1ccc(CNC(=O)Cc2cn(C)c3ccccc23)cc1	-	-	-	-	.	.
O=C(Nc1ccccc1Br)c1ccccc1[N+](=O)[O-]	-	-	-	-	.	.
COc1cc(NC(=O)CN2C(=O)C(c3ccccc3)=NC23CCC(C)CC3)cc(OC)c1 (stereo unspecified)	-	-	-	-	.	.
O=C(CSc1nc2ccccc2c(=O)n1NC(=O)c1ccc(F)cc1)NC1CCCCC1	-	-	-	-	.	.
O=C(CN1CCN(CC(=O)Nc2ccc(OCc3ccccc3)cc2)CC1)Nc1ccc(F)cc1	-	-	-	-	.	.
CC(=O)Oc1ccc(C(=O)c2ccc(OC(C)=O)cc2)cc1	-	-	-	-	.	.
N#C/C(=C\Nc1ccc(C(N)=O)cc1)c1nc(-c2ccc3c(c2)OCO3)cs1	-	-	-	-	.	.
CCOC(=O)C1=C(C)OC(N)=C(C#N)C1c1cccs1 (stereo unspecified)	-	-	-	-	.	.
O=C(c1cccc2ccccc12)N1CCN(CCn2cccn2)CC1	-	-	-	-	.	.
Cn1ccnc1SCC(=O)Nc1ccc(C#N)cc1	-	-	-	-	.	.
CC(C)n1cnc2c(Nc3ccccc3)nc(Nc3ccc(N4CCOCC4)cc3)nc21	-	-	-	-	.	.
CC(=O)Nc1ccc(-c2nc3cc(C)ccc3o2)cc1	-	-	-	-	.	.
Cc1cc(C)c(C=Nc2ccccc2C(N)=O)c(C)c1	-	-	-	-	.	.
COc1ccc(NC(=O)Cn2nnc(-c3ccccc3NC(=O)c3cccs3)n2)cc1	-	-	-	-	.	.
SMILES	TEAD-YAP inh	FBW7 act	GPR151 ag	MITF inh	GPR151 conf act	GPR119 ag
COc1ccc2c(-c3ccccc3)cc3nnnn3c2c1	-	-	5.3	-	-	-
Cc1ccc(-c2ccc3ccccc3n2)c(C)c1	-	-	-	-	.	.
CC1CCCCC1NC(=O)C1c2ccccc2C(=O)N(C)C1c1cccs1 (stereo unspecified)	-	-	7.5	-	-	-
Cc1ccc(S(=O)(=O)NC(=O)N2c3ccccc3CCc3ccccc32)cc1	-	-	7.4	-	-	-
CC1Sc2cc(S(=O)(=O)CCC(=O)Nc3ccccc3F)ccc2NC1=O (stereo unspecified)	-	-	5.3	-	-	-
Cc1ccc(N2C(=O)CC(Nc3ccc(F)cc3)C2=O)c(Br)c1 (stereo unspecified)	-	-	14.8	-	-	-
Cc1cc2c(N3CCN(c4ccccc4)CC3)ncnc2s1	-	-	-	-	.	.
c1cncc(-c2nc(-c3ccncc3)cc(N3CCCCC3)n2)c1	-	-	5.2	-	-	-
CCc1nc2ccccc2c2nn(CC(=O)N3CCOCC3)c(=O)n12	-	-	6.6	-	-	-
Clc1cccc(CN2CCN(c3nc4nonc4nc3NC3CC3)CC2)c1	-	-	11.4	-	-	-
Cc1ccc2c(c1)-c1c(cnn1CC(=O)NC1CC1)CO2	-	-	6.1	-	-	-
CCOc1ccc(NC(=O)c2ccc([N+](=O)[O-])cc2Cl)cc1	-	-	6.4	-	-	-
COc1ccc([N+](=O)[O-])cc1NC1CCCCC1C (stereo unspecified)	-	-	5.7	-	-	-
Cc1nccc2[nH]c(=O)c(C(=O)NCCc3ccccc3)cc12	-	-	7.3	-	-	-
CCOC(=O)c1ccc2c(c1)sc(=NC(=O)C(C)(C)C)n2C	61	-	6.5	-	-	-
O=C(c1ccc(Cl)cc1)c1cc(NC(=O)c2cc(Br)cc(Br)c2O)ccc1Oc1ccc(Cl)cc1	-	-	9.6	-	-	-
CSc1nc2[nH]c(=O)cc(O)c2s1	-	-	5.5	-	-	-
COc1ccccc1-c1cc(NC(=NCc2ccco2)SC)n[nH]1	50	-	6.4	-	-	-
CCCNCC(O)COC(c1ccccc1)c1ccccc1 (stereo unspecified)	-	-	-	-	.	.
Cc1ccc(-c2noc(CCC(=O)N3CCCCC3C)n2)cc1 (stereo unspecified)	-	-	-	-	.	.
COC(=O)c1ccc(OCC2c3cc(OC)c(OC)cc3CCN2C(=O)c2cccc(OC)c2OC)cc1 (stereo unspecified)	-	-	5.3	-	-	-
CC(=O)Nc1cccc(NC(=O)c2cc([N+](=O)[O-])ccc2Cl)c1	-	-	-	-	.	.
CCOC(=O)[C@H](CCc1ccccc1)N[C@@H](C)C(=O)N1[C@H](C(=O)O)C[C@@H]2CCC[C@@H]21	-	-	7.0!	-	-	-
CC(=O)NCCCCCc1nc2ccccc2n1C	-	-	-	-	.	.
COc1cccc(NC(=O)N(Cc2ccsc2)Cc2ccccn2)c1OC	-	-	-	-	.	.
CC(C)c1nnc(-c2cc3ccccc3n2Cc2ccccc2)o1	-	-	5.6	-	-	-
COc1cc(Nc2nc(N3CCC(N4CCOCC4)CC3)nc3c2ncn3-c2ccsc2)cc(OC)c1OC	-	-	-	-	.	.
CC(=O)Nc1ccc(NS(=O)(=O)c2cc(C(C)(C)C)cc(C)c2C)cc1	-	-	6.4	-	-	-
